Measured values from the supplement of paper PMC10849652.
Of roughly 8,800 targets only a part is listed; those with a hit were picked by preference. About 0.5% of all pairs of compound and target were hits.

Experiments:
Assay in all cases: log2 fold change, soluble protein after heating vs DMSO (PISA); higher = thermal stabilisation; K562 lysate, 10 uM; active = over 0.2 and 3.5 SD of the protein, either way, in both replicates (recomputed)
vemurafenib = compound: CCCS(=O)(=O)Nc1ccc(F)c(C(=O)c2c[nH]c3ncc(-c4ccc(Cl)cc4)cc23)c1F [vemurafenib]
Method in brief: (§1)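 Soluble protein was defined as the supernatant remaining after 21,000xg for 90 min, following pooling of heated aliquots and adjustment to 0.5% NP-40 at 4°C. Before that, crude K562 extract at 1 mg/mL protein in PBS pH 7.4 with 1 mM MgCl2 was treated with 10 μM compound for 30 min and heated for 3 min across 48°C-58°C. Quantification used TMTpro 16plex LC-MS/MS with channel sums equalised, and values are log-two fold changes in thermal stability relative to solvent controls from duplicates.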

[1] = compound: CCCS(=O)(=O)Nc1ccc(F)c(C(=O)c2c[nH]c3ncc(Cl)cc23)c1F
Method in brief: as §1

barasertib = compound: CCN(CCCOc1ccc2c(Nc3cc(CC(=O)Nc4cccc(F)c4)[nH]n3)ncnc2c1)CCOP(=O)(O)O [barasertib]
Method in brief: as §1

[2] = compound: CC[C@@H]1C(=O)N(C)c2cnc(Nc3ccc(C(=O)NC4CCN(C)CC4)cc3OC)nc2N1C1CCCC1
Method in brief: as §1

volasertib = compound: CC[C@@H]1C(=O)N(C)c2cnc(Nc3ccc(C(=O)N[C@H]4CC[C@H](N5CCN(CC6CC6)CC5)CC4)cc3OC)nc2N1C(C)C [volasertib]
Method in brief: as §1

[3] = compound: CCn1c(C(=O)N(C2CC2)C2CC2)cc2c3c(ncn3C)c(Nc3cc(C)n(C)n3)nc21
Method in brief: as §1

[4] = compound: CCn1cc(-c2ccnc3[nH]c(-c4cccc(CN(C)C)c4)cc23)c(-c2ccc(NC(=O)N(C)C)cc2)n1
Method in brief: as §1

[5] = compound: CN1CCC(CNc2ccc3ncc(-c4cccc(OC(F)(F)F)c4)n3n2)CC1
Method in brief: as §1

saracatinib = compound: CN1CCN(CCOc2cc(OC3CCOCC3)c3c(Nc4c(Cl)ccc5c4OCO5)ncnc3c2)CC1 [saracatinib]
Method in brief: as §1

sotrastaurin = compound: CN1CCN(c2nc(C3=C(c4c[nH]c5ccccc45)C(=O)NC3=O)c3ccccc3n2)CC1 [sotrastaurin]
Method in brief: as §1

Measured: log2 fold change

RNF213, A0A0A0MTC1
inactive: vemurafenib 0.017 | [1] 0.025 | barasertib 0.076 | [2] -0.038 | volasertib -0.077 | [3] 0.027 | [4] -0.05 | [5] -0.053 | saracatinib 0.027 | sotrastaurin 0.043

RARS (UniProt P54136)
inactive: vemurafenib -0.004 | [1] -0.003 | barasertib 0.046 | [2] -0.093 | volasertib -0.078 | [3] 0.067 | [4] 0.013 | [5] -0.039 | saracatinib 0.027 | sotrastaurin 0.045

S100A11 (UniProt P31949)
inactive: vemurafenib 0.005 | [1] -0.015 | barasertib 0.008 | [2] 0.037 | volasertib 0.098 | [3] 0.004 | [4] -0.008 | [5] -0.052 | saracatinib 0.023 | sotrastaurin -0.036

RNF123 (UniProt Q5XPI4)
inactive: vemurafenib 0.034 | [1] 0.003 | barasertib 0.019 | [2] -0.009 | volasertib -0.048 | [3] 0.035 | [4] -0.045 | [5] 0.004 | saracatinib -0.006 | sotrastaurin 0.03

RANBP6 (UniProt O60518)
inactive: vemurafenib 0.008 | [1] 0.025 | barasertib 0.013 | [2] -0.016 | volasertib 0.013 | [3] 0.068 | [4] -0.045 | [5] 0.06 | saracatinib -0.038 | sotrastaurin 0.002

RPS9 (UniProt P46781)
inactive: vemurafenib -0.037 | [1] -0.01 | barasertib -0.003 | [2] -0.074 | volasertib -0.005 | [3] 0.03 | [5] -0.063 | saracatinib 0 | sotrastaurin -0.023
active: [4] 0.302

RPTOR (UniProt Q8N122)
inactive: vemurafenib -0.028 | [1] 0.022 | barasertib 0.052 | [2] -0.024 | volasertib -0.046 | [3] 0.038 | [4] 0.018 | [5] -0.039 | saracatinib 0 | sotrastaurin 0.046

RRAGA (UniProt Q7L523)
Sequence of UniProt Q7L523 (Q7L523 whole entry, looked up): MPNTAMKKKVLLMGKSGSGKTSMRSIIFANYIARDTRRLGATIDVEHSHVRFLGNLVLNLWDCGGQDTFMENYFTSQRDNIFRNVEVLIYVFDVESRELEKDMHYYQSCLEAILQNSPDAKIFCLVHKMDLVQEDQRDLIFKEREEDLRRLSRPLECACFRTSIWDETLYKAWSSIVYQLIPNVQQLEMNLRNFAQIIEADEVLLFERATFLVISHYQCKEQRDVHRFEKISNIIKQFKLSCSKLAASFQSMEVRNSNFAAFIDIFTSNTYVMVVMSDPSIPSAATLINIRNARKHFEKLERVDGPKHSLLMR
inactive: vemurafenib 0.111 | [1] 0.092 | barasertib -0.004 | [2] 0.014 | volasertib 0.042 | [3] 0.139 | [4] -0.011 | [5] 0.051 | saracatinib 0.081 | sotrastaurin -0.014

QRSL1 (UniProt Q9H0R6)
Sequence of UniProt Q9H0R6 (Q9H0R6 whole entry, looked up): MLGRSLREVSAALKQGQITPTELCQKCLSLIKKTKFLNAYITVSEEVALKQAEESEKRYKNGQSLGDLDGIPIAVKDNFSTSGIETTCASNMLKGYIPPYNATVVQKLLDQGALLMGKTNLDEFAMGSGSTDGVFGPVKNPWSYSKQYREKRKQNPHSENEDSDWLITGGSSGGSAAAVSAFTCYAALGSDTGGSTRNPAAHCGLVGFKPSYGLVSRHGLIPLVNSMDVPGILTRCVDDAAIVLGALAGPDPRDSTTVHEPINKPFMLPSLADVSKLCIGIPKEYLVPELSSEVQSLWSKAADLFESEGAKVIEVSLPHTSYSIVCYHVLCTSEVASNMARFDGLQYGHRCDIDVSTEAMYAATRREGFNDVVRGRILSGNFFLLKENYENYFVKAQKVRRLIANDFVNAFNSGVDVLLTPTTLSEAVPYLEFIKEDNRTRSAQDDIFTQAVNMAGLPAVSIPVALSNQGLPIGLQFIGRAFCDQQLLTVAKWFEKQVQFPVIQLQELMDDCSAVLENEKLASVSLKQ
inactive: vemurafenib 0.134 | [1] 0.012 | barasertib 0.044 | [2] -0.004 | volasertib -0.057 | [3] 0.008 | [4] -0.178 | [5] -0.138 | saracatinib -0.056 | sotrastaurin 0.071

SASS6 (UniProt Q6UVJ0)
inactive: vemurafenib 0.042 | [1] -0.024 | barasertib -0.016 | [2] 0.039 | volasertib -0.024 | [3] 0.024 | [4] 0.154 | [5] -0.047 | saracatinib 0.059 | sotrastaurin -0.02

SBF1 isoform 4 (UniProt O95248)
inactive: vemurafenib 0.118 | [1] 0.012 | barasertib 0.033 | [2] 0.071 | volasertib -0.111 | [3] 0.014 | [4] -0.107 | [5] 0.029 | saracatinib 0.062 | sotrastaurin 0

RIOK3 (UniProt O14730)
inactive: vemurafenib 0.021 | [1] -0.004 | barasertib 0.004 | [2] -0.098 | volasertib -0.041 | [3] -0.032 | [4] -0.052 | [5] -0.024 | saracatinib -0.03 | sotrastaurin 0.013

RFC4 (UniProt P35249)
inactive: vemurafenib 0.047 | [1] 0.02 | barasertib 0.02 | [2] -0.012 | volasertib -0.042 | [3] 0.003 | [4] -0.086 | [5] 0.028 | saracatinib 0.044 | sotrastaurin 0.003

RALGAPA1 isoform 6 (UniProt Q6GYQ0)
inactive: vemurafenib -0.008 | [1] 0.017 | barasertib 0.196 | [2] 0.02 | volasertib -0.03 | [3] -0.007 | [5] 0.074 | saracatinib 0.049 | sotrastaurin 0.03
active: [4] -0.377

RNF40 (UniProt O75150)
Sequence of UniProt O75150 (O75150 whole entry, looked up): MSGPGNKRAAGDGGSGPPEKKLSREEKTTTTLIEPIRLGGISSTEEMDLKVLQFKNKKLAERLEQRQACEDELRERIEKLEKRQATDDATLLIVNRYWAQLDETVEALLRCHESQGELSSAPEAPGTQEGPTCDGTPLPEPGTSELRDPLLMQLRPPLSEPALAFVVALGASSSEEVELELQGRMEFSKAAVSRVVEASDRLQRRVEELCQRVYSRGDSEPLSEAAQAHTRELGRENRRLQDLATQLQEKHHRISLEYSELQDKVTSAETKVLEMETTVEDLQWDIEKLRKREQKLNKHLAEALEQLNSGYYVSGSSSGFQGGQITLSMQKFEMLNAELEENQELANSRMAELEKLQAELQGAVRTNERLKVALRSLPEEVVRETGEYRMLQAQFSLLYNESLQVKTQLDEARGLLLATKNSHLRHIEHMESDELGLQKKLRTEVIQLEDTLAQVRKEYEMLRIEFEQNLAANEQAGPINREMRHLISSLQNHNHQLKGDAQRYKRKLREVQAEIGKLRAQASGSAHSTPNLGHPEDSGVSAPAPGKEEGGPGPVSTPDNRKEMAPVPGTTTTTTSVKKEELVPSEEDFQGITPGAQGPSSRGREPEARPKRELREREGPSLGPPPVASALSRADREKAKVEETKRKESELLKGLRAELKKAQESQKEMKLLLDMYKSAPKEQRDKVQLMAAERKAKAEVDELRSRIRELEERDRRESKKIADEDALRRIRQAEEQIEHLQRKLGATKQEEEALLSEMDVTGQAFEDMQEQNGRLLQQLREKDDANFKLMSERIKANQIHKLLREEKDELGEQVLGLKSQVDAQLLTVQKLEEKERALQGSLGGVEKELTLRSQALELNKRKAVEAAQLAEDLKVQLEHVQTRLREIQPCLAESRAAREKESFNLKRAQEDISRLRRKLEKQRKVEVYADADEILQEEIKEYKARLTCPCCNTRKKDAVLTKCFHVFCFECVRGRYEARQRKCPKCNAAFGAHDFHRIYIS
inactive: vemurafenib 0.001 | [1] 0.008 | barasertib 0.043 | [2] -0.005 | volasertib -0.047 | [3] 0.002 | [4] 0.011 | [5] -0.033 | saracatinib 0.033 | sotrastaurin -0.012

SEH1L isoform 1 (UniProt Q96EE3)
Sequence of UniProt Q96EE3 (Q96EE3 whole entry, looked up): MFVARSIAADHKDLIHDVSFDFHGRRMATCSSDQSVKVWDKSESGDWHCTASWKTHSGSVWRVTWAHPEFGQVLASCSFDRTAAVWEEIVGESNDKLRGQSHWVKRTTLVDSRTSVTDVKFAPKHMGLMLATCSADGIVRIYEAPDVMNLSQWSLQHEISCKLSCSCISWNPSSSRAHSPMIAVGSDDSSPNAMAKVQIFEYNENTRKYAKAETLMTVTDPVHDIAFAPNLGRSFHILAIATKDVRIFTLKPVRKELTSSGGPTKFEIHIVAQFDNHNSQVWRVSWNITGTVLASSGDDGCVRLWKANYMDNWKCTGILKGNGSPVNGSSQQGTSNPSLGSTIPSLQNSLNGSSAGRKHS
active: volasertib 0.216
inactive: vemurafenib -0.029 | [1] -0.001 | barasertib 0.004 | [2] 0.069 | [3] -0.015 | [4] -0.022 | [5] 0.021 | saracatinib -0.005 | sotrastaurin -0.01

RBM8A (UniProt Q9Y5S9)
inactive: vemurafenib -0.086 | [1] -0.045 | barasertib 0.027 | [2] -0.091 | volasertib -0.016 | [3] 0.047 | [4] 0.35 | [5] -0.198 | saracatinib -0.043 | sotrastaurin 0.047

REL isoform 2 (UniProt Q04864)
inactive: vemurafenib -0.035 | [1] 0.017 | barasertib 0.033 | [2] 0.049 | volasertib -0.032 | [3] 0.025 | [4] 0.02 | [5] -0.174 | saracatinib -0.002 | sotrastaurin -0.022

RAB3IL1 (UniProt Q8TBN0)
inactive: vemurafenib -0.018 | [1] 0.017 | barasertib 0.054 | [2] 0.022 | volasertib -0.008 | [3] 0.054 | [4] 0.025 | [5] -0.016 | saracatinib 0.033 | sotrastaurin -0.024

RABEPK (UniProt Q7Z6M1)
Sequence of UniProt Q7Z6M1 (Q7Z6M1 whole entry, looked up): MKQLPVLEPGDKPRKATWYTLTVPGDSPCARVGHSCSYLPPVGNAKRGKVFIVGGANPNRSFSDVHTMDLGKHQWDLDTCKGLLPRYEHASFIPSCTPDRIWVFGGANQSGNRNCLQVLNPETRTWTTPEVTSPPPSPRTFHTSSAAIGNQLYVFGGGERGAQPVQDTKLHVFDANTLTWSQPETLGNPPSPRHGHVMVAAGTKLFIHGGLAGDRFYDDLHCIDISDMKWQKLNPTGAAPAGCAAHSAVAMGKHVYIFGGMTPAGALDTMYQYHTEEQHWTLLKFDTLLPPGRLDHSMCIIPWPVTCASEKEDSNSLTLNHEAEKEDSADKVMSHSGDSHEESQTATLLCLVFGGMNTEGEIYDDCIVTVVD
inactive: vemurafenib -0.024 | [1] 0.003 | barasertib -0.066 | [2] 0.014 | volasertib -0.006 | [3] -0.021 | [4] 0.015 | [5] 0.011 | saracatinib -0.02 | sotrastaurin -0.028

RHAG (UniProt Q02094)
Sequence of UniProt Q02094 (Q02094 whole entry, looked up): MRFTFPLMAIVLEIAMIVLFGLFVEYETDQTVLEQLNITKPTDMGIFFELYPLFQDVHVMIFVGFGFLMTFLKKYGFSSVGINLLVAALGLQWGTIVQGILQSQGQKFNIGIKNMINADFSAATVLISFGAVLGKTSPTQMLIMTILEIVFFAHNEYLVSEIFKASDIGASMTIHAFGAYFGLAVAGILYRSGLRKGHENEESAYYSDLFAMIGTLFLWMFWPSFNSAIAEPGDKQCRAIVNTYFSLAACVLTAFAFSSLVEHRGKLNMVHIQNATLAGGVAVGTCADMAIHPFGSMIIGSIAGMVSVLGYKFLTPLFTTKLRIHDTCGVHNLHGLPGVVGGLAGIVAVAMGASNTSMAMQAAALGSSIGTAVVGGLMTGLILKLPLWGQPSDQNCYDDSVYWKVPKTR
inactive: vemurafenib -0.032 | [1] -0.116 | barasertib 0.054 | [2] -0.16 | volasertib 0.053 | [3] -0.003 | [5] 0.121 | saracatinib 0.053 | sotrastaurin 0.029
active: [4] -0.413

QTRT2 isoform 4 (UniProt Q9H974)
Sequence of UniProt Q9H974 (Q9H974 whole entry, looked up): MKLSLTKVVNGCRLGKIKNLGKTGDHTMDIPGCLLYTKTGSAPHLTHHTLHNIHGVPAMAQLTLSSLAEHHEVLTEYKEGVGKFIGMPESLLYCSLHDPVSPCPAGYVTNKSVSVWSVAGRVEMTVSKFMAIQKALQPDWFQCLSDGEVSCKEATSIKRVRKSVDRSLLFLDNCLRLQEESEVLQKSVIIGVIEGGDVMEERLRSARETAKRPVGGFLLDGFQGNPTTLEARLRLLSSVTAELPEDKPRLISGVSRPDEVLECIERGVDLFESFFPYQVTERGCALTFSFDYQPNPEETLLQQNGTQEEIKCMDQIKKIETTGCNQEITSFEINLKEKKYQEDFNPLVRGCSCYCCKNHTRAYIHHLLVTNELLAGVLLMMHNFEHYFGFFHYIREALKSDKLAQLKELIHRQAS
inactive: vemurafenib 0.003 | [1] 0.012 | barasertib 0.004 | [2] -0.022 | volasertib 0.036 | [3] -0.035 | saracatinib 0.016 | sotrastaurin 0.013
active: [4] -0.318 | [5] 0.227

RPS4X (UniProt P62701)
inactive: vemurafenib 0.001 | [1] -0.014 | barasertib -0.033 | [2] 0.001 | volasertib -0.007 | [3] -0.025 | [5] -0.059 | saracatinib -0.016 | sotrastaurin -0.009
active: [4] 0.242

RASA2 (UniProt Q15283)
Sequence of UniProt Q15283 (Q15283 whole entry, looked up): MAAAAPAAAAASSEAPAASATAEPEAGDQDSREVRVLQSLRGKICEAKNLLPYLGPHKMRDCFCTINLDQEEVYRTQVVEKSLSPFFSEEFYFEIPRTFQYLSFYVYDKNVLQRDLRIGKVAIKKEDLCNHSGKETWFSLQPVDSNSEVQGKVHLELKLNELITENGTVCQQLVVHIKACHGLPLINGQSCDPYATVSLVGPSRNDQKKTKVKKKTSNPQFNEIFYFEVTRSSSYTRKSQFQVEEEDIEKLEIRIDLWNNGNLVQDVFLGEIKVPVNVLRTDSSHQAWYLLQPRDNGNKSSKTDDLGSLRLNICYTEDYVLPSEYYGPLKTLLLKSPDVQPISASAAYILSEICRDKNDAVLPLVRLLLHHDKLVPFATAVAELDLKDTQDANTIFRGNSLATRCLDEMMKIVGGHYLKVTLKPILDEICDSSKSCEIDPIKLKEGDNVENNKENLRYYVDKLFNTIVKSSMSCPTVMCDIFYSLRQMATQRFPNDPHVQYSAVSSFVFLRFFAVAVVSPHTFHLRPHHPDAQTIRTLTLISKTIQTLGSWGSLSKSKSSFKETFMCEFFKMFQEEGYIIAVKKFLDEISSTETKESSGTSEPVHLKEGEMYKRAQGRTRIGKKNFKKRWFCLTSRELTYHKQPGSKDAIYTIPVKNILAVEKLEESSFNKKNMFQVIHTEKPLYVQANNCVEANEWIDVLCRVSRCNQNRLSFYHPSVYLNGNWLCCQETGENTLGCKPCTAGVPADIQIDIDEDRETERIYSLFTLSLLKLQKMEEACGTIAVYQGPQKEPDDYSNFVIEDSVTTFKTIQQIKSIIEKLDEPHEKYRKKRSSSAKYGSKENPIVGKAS
inactive: vemurafenib 0.069 | [1] 0.025 | barasertib -0.02 | [2] -0.055 | volasertib -0.018 | [3] 0.02 | [4] -0.028 | [5] -0.013 | saracatinib 0.068 | sotrastaurin -0.017

RAP1B (UniProt P61224)
Sequence of UniProt P61224 (P61224 whole entry, looked up): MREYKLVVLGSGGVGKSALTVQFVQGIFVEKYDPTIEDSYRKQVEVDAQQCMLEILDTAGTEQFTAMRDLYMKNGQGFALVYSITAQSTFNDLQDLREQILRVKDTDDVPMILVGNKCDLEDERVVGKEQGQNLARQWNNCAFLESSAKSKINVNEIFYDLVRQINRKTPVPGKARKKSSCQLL
inactive: vemurafenib 0.006 | [1] 0.008 | barasertib 0.054 | [2] 0.061 | volasertib 0.018 | [3] -0.037 | [5] -0.035 | saracatinib 0.002 | sotrastaurin 0.005
active: [4] 0.372

RCC1 isoform 2 (UniProt P18754)
inactive: vemurafenib 0.049 | [1] 0.018 | barasertib -0.008 | [2] -0.114 | volasertib -0.066 | [3] 0.027 | [4] -0.105 | [5] -0.046 | saracatinib -0.021 | sotrastaurin 0.001

RBM23 isoform 2 (UniProt Q86U06)
Sequence of UniProt Q86U06 (Q86U06 whole entry, looked up): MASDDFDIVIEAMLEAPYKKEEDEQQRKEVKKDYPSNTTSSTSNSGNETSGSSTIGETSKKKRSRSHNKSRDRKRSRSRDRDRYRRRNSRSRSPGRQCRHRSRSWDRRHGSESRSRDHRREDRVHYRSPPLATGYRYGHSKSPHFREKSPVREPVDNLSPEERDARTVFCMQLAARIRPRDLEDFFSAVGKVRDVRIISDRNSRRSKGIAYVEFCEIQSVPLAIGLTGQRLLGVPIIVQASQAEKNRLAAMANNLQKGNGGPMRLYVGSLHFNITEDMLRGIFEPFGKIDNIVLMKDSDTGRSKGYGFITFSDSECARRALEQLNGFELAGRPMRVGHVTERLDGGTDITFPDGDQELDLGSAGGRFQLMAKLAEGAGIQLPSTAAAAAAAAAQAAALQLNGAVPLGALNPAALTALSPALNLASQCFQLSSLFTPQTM
inactive: vemurafenib 0.2 | [1] 0.02 | barasertib 0.234 | [2] -0.153 | volasertib -0.011 | [3] 0.058 | [4] -0.01 | [5] -0.143 | saracatinib 0.064 | sotrastaurin 0.131
